Consider eight compounds from PubChem BioAssay (NCI).

About 83,000 compounds went through this panel and 20% of them were active in at least one assay; those are over-represented in the sample as a whole.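 Note: values are percent growth. 100 is the growth of untreated cells, values between 100 and 0 indicate rising inhibition; between -100 and 0 indicates cell death.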 A number with no mark means an inactive call. The source made the active and inactive calls. Rule for the calls: active = growth percent below 10; inactive = the rest.

Among the test systems are SK-MEL-2 melanoma; EKVX NSCLC; SN12C renal; UO-31 renal; TK-10 renal; ACHN renal; CAKI-1 renal; CCRF-CEM leukemia; MOLT-4 leukemia; SR leukemia; RPMI-8226 leukemia; OVCAR-8 ovarian; OVCAR-5 ovarian; OVCAR-4 ovarian; SK-OV-3 ovarian; IGROV1 ovarian; OVCAR-3 ovarian; HS 578T breast; NCI/ADR-RES ovarian.
Assay in all cases: NCI-60 one-dose screen, 48 h (100 = growth as untreated, 0 = no growth, -100 = all killed)
Common to all, as to settings: 10 µM unless noted

On to `Nc1n[nH]c2ccc([C@@H]3Nc4ccc5[nH]ncc5c4[C@H]4C5C=CC(C5)[C@@H]34)cc12` (some centres not stated), for which the growth was 46.9% with SK-MEL-2 melanoma; 37.7% in the experiment on EKVX NSCLC; 34.2% with SN12C renal; 44.5% with UO-31 renal; 67.5% in the experiment on TK-10 renal; 24.4% in the experiment with ACHN renal. Besides, the growth with CAKI-1 renal was 35.3%; with CCRF-CEM leukemia, 19.6%; in the experiment on MOLT-4 leukemia, 15.1%; in the experiment with SR leukemia it was 11.6%; with RPMI-8226 leukemia it was 44.7%; in the experiment on OVCAR-8 ovarian, 27.1%. Besides, the growth with OVCAR-5 ovarian is 29.5%; with OVCAR-4 ovarian, 30.2%; with SK-OV-3 ovarian it was 42.6%; with IGROV1 ovarian, 16.6%; in the experiment on OVCAR-3 ovarian it was 7.18% (active); in the experiment on HS 578T breast, 3.92% (active). For the same compound, in the experiment with NCI/ADR-RES ovarian, the growth was -27.5% (active).
Take `COc1ccc(/C=C\c2cc(OC)c(OC)c(OC)c2)cc1OC(=O)c1cccc(Cn2cc(CCOC(=O)[C@H](N)Cc3cn(C)c4ccccc34)nn2)c1`: the growth in the experiment with SK-MEL-2 melanoma was 51.1%; with EKVX NSCLC it was 47.2%; with SN12C renal, 38.5%; in the experiment on UO-31 renal it was 42.5%; in the experiment on TK-10 renal, 79.6%; in the experiment on ACHN renal, 26.6%. Also, the growth in the experiment with CAKI-1 renal is 34.4%; in the experiment on CCRF-CEM leukemia, 10.2%; with MOLT-4 leukemia, 6.32% (active); with SR leukemia it was -0.0904% (active); in the experiment on RPMI-8226 leukemia, 25.9%; with OVCAR-8 ovarian, 23%. Besides, the growth in the experiment on OVCAR-5 ovarian is 41%; in the experiment with OVCAR-4 ovarian, 20.9%; with SK-OV-3 ovarian, 34.7%; in the experiment on IGROV1 ovarian, 16.2%; in the experiment with OVCAR-3 ovarian, 1.65% (active); in the experiment on HS 578T breast it was 26.9%. Besides, the growth in the experiment with NCI/ADR-RES ovarian was 6.28% (active).
Regarding `CCN(CC)c1ccc(/C=N\NC(=O)/C=C/C=C/c2ccc3c(c2)OCO3)c(O)c1`, the growth with SK-MEL-2 melanoma was 65.7%; in the experiment on EKVX NSCLC, 52.2%; with SN12C renal, 54.1%; with UO-31 renal it was 25%; in the experiment on TK-10 renal it was 37.8%; with ACHN renal, 25.6%. Besides, the growth in the experiment with CAKI-1 renal is 29.3%; in the experiment with CCRF-CEM leukemia it was 21.7%; in the experiment with MOLT-4 leukemia it was 18.3%; in the experiment on SR leukemia it was 17.6%; in the experiment on RPMI-8226 leukemia, 53.6%; in the experiment on OVCAR-8 ovarian, 32.9%. For the same compound, the growth is 60.9% in the experiment with OVCAR-5 ovarian; 15.3% in the experiment on OVCAR-4 ovarian; 39.5% in the experiment with SK-OV-3 ovarian; 38.2% with IGROV1 ovarian; 4.95% (active) in the experiment on OVCAR-3 ovarian; 68.1% in the experiment with HS 578T breast. The growth with NCI/ADR-RES ovarian was 17.6%.
Turning to `COc1ccc(/C=C2\Oc3cc(OCCCCN4CCCC4)ccc3C2=O)cc1`, the growth in the experiment with SK-MEL-2 melanoma is 98.9%; with EKVX NSCLC, 91.5%; in the experiment on SN12C renal it was 90.3%; with UO-31 renal, 68%; with TK-10 renal it was 98.1%; with ACHN renal it was 95.5%. In addition, the growth in the experiment on CAKI-1 renal is 95%; with CCRF-CEM leukemia, 13.8%; in the experiment with MOLT-4 leukemia, 42.7%; with SR leukemia, -25.3% (active); in the experiment with RPMI-8226 leukemia it was 80.7%; in the experiment with OVCAR-8 ovarian, 91.1%. For the same compound, the growth with OVCAR-5 ovarian was 93.4%; in the experiment on OVCAR-4 ovarian, 92.3%; in the experiment on SK-OV-3 ovarian, 113%; in the experiment on IGROV1 ovarian, 81.2%; with OVCAR-3 ovarian it was 94.3%; in the experiment with HS 578T breast, 90.9%. Also, in the experiment on NCI/ADR-RES ovarian, the growth was 95.1%.
`Nc1nc2ccc3[nH]ncc3c2c2c1CCCC2`: the growth in the experiment on SK-MEL-2 melanoma is -7.53% (active); in the experiment on EKVX NSCLC, -4.32% (active); in the experiment with SN12C renal, 11.3%; in the experiment with UO-31 renal it was 5.99% (active); in the experiment on TK-10 renal, 4.7% (active); with ACHN renal, 3.71% (active). In addition, the growth is 6.67% (active) in the experiment on CAKI-1 renal; 0.983% (active) in the experiment with CCRF-CEM leukemia; -2.01% (active) in the experiment on MOLT-4 leukemia; -16.6% (active) with SR leukemia; 6.83% (active) with RPMI-8226 leukemia; 7.6% (active) in the experiment on OVCAR-8 ovarian. The growth is 8.24% (active) in the experiment with OVCAR-5 ovarian; 16.2% in the experiment on OVCAR-4 ovarian; 16.6% with SK-OV-3 ovarian; 8.21% (active) in the experiment on IGROV1 ovarian; 5.2% (active) with OVCAR-3 ovarian; -9.88% (active) in the experiment with HS 578T breast. Moreover, in the experiment with NCI/ADR-RES ovarian, the growth was 2.46% (active).
With `CC1=C[C@H]2c3c(c(O)c(O)c4oc(-c5ccccc5)cc(=O)c34)[C@H](c3cc(O)c(O)c4oc(-c5ccccc5)cc(=O)c34)[C@H]2C(C)(C)C1`, the growth in the experiment on SK-MEL-2 melanoma is -3.08% (active); with EKVX NSCLC, 14.5%; in the experiment on SN12C renal, 1.79% (active); in the experiment on UO-31 renal it was -50.2% (active); in the experiment with TK-10 renal, 28.4%; in the experiment on ACHN renal it was 2.25% (active). In addition, the growth with CAKI-1 renal is -27% (active); in the experiment on CCRF-CEM leukemia, 4.65% (active); with MOLT-4 leukemia, 5.24% (active); in the experiment with SR leukemia, 0.0772% (active); in the experiment with RPMI-8226 leukemia, 7.2% (active); in the experiment with OVCAR-8 ovarian, 8.73% (active). Besides, the growth with OVCAR-5 ovarian is 20%; in the experiment on OVCAR-4 ovarian, 10.4%; in the experiment with SK-OV-3 ovarian it was -3.99% (active); with IGROV1 ovarian it was -31.1% (active); in the experiment on OVCAR-3 ovarian it was 7.79% (active); with HS 578T breast, 5.98% (active). Moreover, the growth in the experiment with NCI/ADR-RES ovarian is 17.5%.
For `Nc1n[nH]c2ccc([C@@H]3Nc4ccc5cn[nH]c5c4[C@H]4C5CCC(C5)[C@@H]34)cc12` (some centres not stated), the growth is 55.5% with SK-MEL-2 melanoma; 48.7% in the experiment on EKVX NSCLC; 43.9% in the experiment with SN12C renal; 38.9% with UO-31 renal; 74.3% in the experiment with TK-10 renal; 39.2% with ACHN renal. Also, the growth with CAKI-1 renal is 33.2%; with CCRF-CEM leukemia it was 15.6%; in the experiment with MOLT-4 leukemia, 20.8%; in the experiment on SR leukemia it was 14.3%; in the experiment with RPMI-8226 leukemia, 40.3%; in the experiment on OVCAR-8 ovarian, 35.5%. For the same compound, the growth is 40.3% in the experiment with OVCAR-5 ovarian; 35.2% in the experiment with OVCAR-4 ovarian; 37.7% with SK-OV-3 ovarian; 22.1% with IGROV1 ovarian; -5.18% (active) with OVCAR-3 ovarian; 21.2% in the experiment with HS 578T breast. Moreover, the growth with NCI/ADR-RES ovarian was 20.7%.
As to `Nc1n[nH]c2cc(F)c([C@@H]3Nc4ccc5[nH]ncc5c4[C@H]4C5CCC(C5)[C@@H]34)cc12` (some centres not stated), the growth with SK-MEL-2 melanoma was 26.2%; in the experiment with EKVX NSCLC, 47.2%; in the experiment with SN12C renal, 33.5%; in the experiment on UO-31 renal, 38.6%; with TK-10 renal it was 52.5%; with ACHN renal it was 21.1%. Further, the growth in the experiment with CAKI-1 renal is 9.87% (active); with CCRF-CEM leukemia, 16.6%; in the experiment on MOLT-4 leukemia, 16.1%; with SR leukemia, 9.53% (active); in the experiment on RPMI-8226 leukemia, 32.1%; with OVCAR-8 ovarian it was 19.5%. The growth in the experiment on OVCAR-5 ovarian is 30.1%; in the experiment with OVCAR-4 ovarian it was 32.1%; with SK-OV-3 ovarian, 20.6%; with IGROV1 ovarian it was 15%; in the experiment on OVCAR-3 ovarian, 12.9%; in the experiment with HS 578T breast, -4.82% (active). Moreover, the growth with NCI/ADR-RES ovarian is -26.9% (active).
